# Experimental data as given in PubChem BioAssay AID1907 (The Scripps Research Institute Molecular Screening Center, 2009).
# The campaign covered roughly 1,900 compounds. About 1,200 (63%) were called active. The set was probably picked from earlier hits. A selection follows. A number with no mark means an inactive call. Cut-off read from the data, not from the text of the source: active = inhibition above about 22%; inactive = the rest.
# Test: rat intestinal IEC-6 viability loss – cell-based, luminescence, cytotoxicity control, confirmation (AID 1907);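 note: 0% = vehicle and 100% = reference cytotoxic drug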
# Conditions: IEC-6 rat intestinal epithelial viability, at 5 µM, active compounds read high
row,Compound,inhibition
1,Cc1cccc(NS(=O)(=O)c2ccc(-c3cnc(C4CC4)o3)cc2)c1,53% (active)
2,CCn1c(C)nc2c1C(=O)c1ccccc1C2=O,10.1%
3,CC(=O)c1ccc(Oc2cc(C)nc(-n3nc(C)cc3C)n2)cc1,49.9% (active)
4,CCOc1cccc(-n2nnnc2-c2ccc(OC)cc2)c1,39.2% (active)
5,CCN1/C(=C\c2ccc3ccccc3[n+]2CC)Sc2cc(C)ccc21,39.4% (active)
6,CCCOc1ccccc1C1CC(=O)Nc2cc3c(cc21)OCO3 (configuration not stated),56.8% (active)
7,Cc1cccc(NC(=O)c2ccc([N+](=O)[O-])o2)c1,20%
8,O=C(CN1C(=O)C2C3C=CC(C3)C2C1=O)Nc1nc(-c2ccccn2)cs1 (configuration not stated),19.4%
9,CC(C)(C)Nc1nc(-c2ccccn2)nc2ccccc12,-6.6%
10,CSc1nnc(NC(=O)c2nc(S(=O)(=O)Cc3ccc(C)cc3)ncc2Cl)s1,14.9%
11,Cc1ccc(/C=N/NC(=O)COc2ccccc2-c2ccccc2)cc1,72.2% (active)
12,Cc1cccc(CS(=O)(=O)c2ncc(Cl)c(C(=O)Nc3ccc(F)cc3)n2)c1,22.5% (active)
13,COc1cccc2sc(N(CCCN(C)C)C(=O)CCS(=O)(=O)c3ccccc3)nc12,7.79%
14,COc1ccc(Nc2cc(C)nc(-n3nc(C)cc3C)n2)cc1,54.9% (active)
15,C/C(=N\NC(=O)c1ccoc1C)c1ccccc1O,31.9% (active)
16,CC(=O)NC1=NN(C(C)=O)C(C)(c2ccc(Cl)s2)S1 (configuration not stated),41.6% (active)
17,COc1ccc(C)cc1Nc1nc(C)nc2c1oc1ccccc12,22.4% (active)
18,Cc1cc(C)n2nc(CNS(=O)(=O)c3c(F)c(F)c(F)c(F)c3F)nc2n1,13%
19,COc1ccc(Nc2oc(-c3ccccc3Cl)nc2C#N)cc1,58.2% (active)
20,CCOc1c(Nc2cccc(Cl)c2)c(=O)c1=O,-1.97%
21,O=C(Nc1ccccc1Cl)/C(Cl)=C(\Cl)S(=O)c1ccccc1 (configuration not stated),78.4% (active)

row,Compound,inhibition
1,CSc1nc(N(C)NC(=O)c2cccc(C)c2)c2ccccc2n1,76.1% (active)
2,Cc1nn2c(NCCN(C)C)c3c(nc2c1-c1ccccc1)CCC3,-0.91%
3,CSc1nnc2ccc(-c3ccc(C)cc3)nn12,25% (active)
4,CCCOn1c(-n2nc(C)cc2C)nc2ccccc2c1=O,-7.58%
5,Cc1cccc(-n2ncc(Cl)c(Cl)c2=O)c1,27.2% (active)
6,CCOc1ccccc1NC(=O)Cn1nnc(C(=O)NCc2cccs2)c1N,56.9% (active)
7,CC[n+]1cc(C)ccc1/C=C/c1ccc(N(C)C)cc1,19.6%
8,O=C(Nn1cc(C(=O)N2CCN(c3ccccc3F)CC2)c2ccccc2c1=O)c1cnccn1,-3.18%
9,O=c1cc(-c2ccccc2)[nH]c2cc(F)ccc12,53.6% (active)
10,CCN(CC)c1ccc(NC(=O)c2ccc(Cl)nc2)cc1,38% (active)
11,CCOC(=O)/C=C/C(=O)OCC(=O)NC(c1ccccc1)c1ccccc1,43.9% (active)
12,Cc1ccc(Nc2nc(N3CCOCC3)nc(N3CCOCC3)n2)cc1Cl,63.1% (active)
13,COc1ccccc1NC(=O)c1ccc(C)s1,5.92%
14,COc1cccc(C(=O)Nc2ccc(N3CCN(C(=O)c4ccco4)CC3)cc2)c1,23.9% (active)
15,Cc1cccc(NC(=O)c2nc(S(=O)(=O)Cc3ccccc3)ncc2Cl)c1,12.9%
16,CNC[C@H](CC1CCCCC1)NC[C@H](NCCC1CCCC1)[C@H](C)O,56.1% (active)
17,CCOC(=O)C1=C(N)N2C(=O)C(C)SC2=C(C(=O)OCC)C1c1cc(OC)c(OC)c(OC)c1 (configuration not stated),-3.21%
18,CCOC(=O)CSC1=C(C#N)C(c2sccc2C)CC(=O)N1 (configuration not stated),51.2% (active)
19,CCOC(=O)c1c(C)[nH]c2c1-c1ccccc1C(=O)C2=O,100% (active)
20,Cc1ccc(CS(=O)(=O)c2ncc(Cl)c(C(=O)Nc3nnc(C)s3)n2)cc1,23.3% (active)
21,CC(C)c1cc(C(=O)N/N=C/C(Br)=C/c2ccccc2)n[nH]1,42.1% (active)

row,Compound,inhibition
1,COc1ccccc1N(CC(=O)N/N=C(\C)c1ccccc1O)S(=O)(=O)c1ccc(C)cc1,10.4%
2,C=CCC1(CC=C)CCCN1C(=O)c1cc(COc2ccc(-n3cncn3)cc2)on1,8.6%
3,COc1ccc2c(c1OC)C(=O)OC2Nc1nc(-c2ccccc2)cs1 (configuration not stated),25% (active)
4,Cc1ccc(S(=O)(=O)C2(S(=O)(=O)c3ccc(C)cc3)CCCC2)cc1,23.1% (active)
5,C[C@@H]1C[C@@H]2O[C@H]2/C=C\C=C\C(=O)Cc2c(Cl)c(O)cc(O)c2C(=O)O1,38.8% (active)
6,COc1ccc(CS(=O)/C(Cl)=C(/Cl)C(=O)Nc2ccc(OC)nc2)cc1 (configuration not stated),73.2% (active)
7,O=[N+]([O-])c1ccccc1S(=O)(=O)Nc1cccc2cccnc12,48.3% (active)
8,Cc1cc(C(=O)OCC(=O)NCc2ccco2)c(C)n1-c1ccccc1,55.2% (active)
9,COc1cc(NS(=O)(=O)c2ccc3ccccc3c2)c2ncccc2c1,63.1% (active)
10,CCOc1ccccc1N1CCN(C(=O)c2ccc3[nH]c(C)c(C)c3c2)CC1,29% (active)
11,COc1ccccc1C1C2=C(COC2=O)Nc2cc3c(cc21)OCO3 (configuration not stated),62.6% (active)
12,O=C(NC(Nc1nc2ccc([N+](=O)[O-])cc2s1)(C(F)(F)F)C(F)(F)F)c1ccccc1,97.9% (active)
13,O=C1C(=O)N(CC2COc3ccccc3O2)c2ccccc21 (configuration not stated),-2.39%
14,CCOc1ncccc1C(=O)NCCc1ccc(OC)cc1,12.2%
15,Cc1nc(Nc2ccc3c(c2)OCCO3)c2nnn(Cc3ccccc3Cl)c2n1,11.1%
16,O=S(=O)(c1ccc(Br)cc1)N1CCC(c2nc3ccccc3[nH]2)CC1,27.5% (active)
17,CCCCNc1nc2c(c(=O)n(C)c(=O)n2C)n1Cc1cccc(OC)c1,19.3%
18,CC1CCCCN1S(=O)(=O)c1ccc(C(=O)Nc2nnc(-c3cccs3)o2)cc1 (configuration not stated),18.5%
19,COc1ccccc1N1CCN(C(=O)c2cc(=O)c3cc(C)cc(C)c3o2)CC1,60% (active)
20,Oc1cccc(/C=N/Nc2ccc(Cl)nn2)c1O,2.22%
